Test [1] addresses Paired box protein Pax-6 (Homo sapiens) (UniProt P26367). Put plainly: ATG_Pax6_CIS: Attagene CIS-FACTORIAL HepG2 Assay for human Paired Box 6 (PAX6) (AID 2282956). The note with it: HepG2 CIS-FACTORIAL PAX6 reporter transcription, RNA readout; actives raise or lower the signal. The method in brief: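 Fluorescent RT-PCR products separated by capillary electrophoresis report PAX6-linked promoter mRNA in HepG2 cells 24 h post-dose. Curves fitted bidirectionally, DMSO as negative control.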

Test [2] is described as follows: ATG_RORE_CIS: Attagene CIS-FACTORIAL HepG2 Assay for human RAR-related Orphan Receptor Element (RORE) (AID 2282959). The note with it: HepG2 Attagene cis-factorial RORE reporter, mRNA; actives raise or lower the signal. The method in brief:
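HepG2 cells transiently transfected with multiple cis-element reporter transcription units, exposed to chemical for 24 h. Reporter mRNA quantified by RT-PCR, 6-FAM primer-extension labeling, HpaI digestion and capillary electrophoresis; bidirectional fit versus DMSO baseline.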

Test [3] is described as follows: ATG_Sox_CIS: Attagene CIS-FACTORIAL HepG2 Assay for human SRY-box transcription factor (SOX) (AID 2282960). The note with it: HepG2 Attagene cis-factorial SOX reporter, mRNA; actives raise or lower the signal. In short, it runs like this:
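HepG2 cells transiently transfected with cis-element-driven multiple reporter transcription units, dosed 24 h; reporter mRNA measured by RT-PCR, FAM labelling, HpaI digestion and capillary electrophoresis. Bidirectional fit versus DMSO baseline.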

Test [4] is described as follows: ATG_SREBP_CIS: Attagene CIS-FACTORIAL HepG2 Assay for human Sterol Regulatory Element Binding (SREBP) (AID 2282962). The note with it: HepG2 Attagene cis-factorial SREBP reporter, mRNA; actives raise or lower the signal. The method in brief: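 Endogenous factor activity is measured in HepG2 through multiplexed reporter units under cis-element control. Following a 24 h incubation, reporter transcripts are reverse-transcribed, PCR-amplified and sized by capillary electrophoresis; activity is fitted in both directions relative to DMSO.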

Test [5] deals with Signal transducer and activator of transcription 3 (Homo sapiens) (UniProt P40763). Put plainly: ATG_STAT3_CIS: Attagene CIS-FACTORIAL HepG2 Assay for human Signal Transducer and Activator of Transcription 3 (STAT3) (AID 2282963). The note with it: HepG2, Attagene cis-factorial STAT3 reporter transcription; actives raise or lower the signal. The method in brief:
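Uses human liver HepG2 transiently carrying cis-regulated reporter transcription units. Following 24 h dosing, reporter mRNA induction was detected by RT-PCR and capillary electrophoresis, analysed bidirectionally versus DMSO.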

Test [6] can be described thus: ATG_TA_CIS: Attagene CIS-FACTORIAL HepG2 Assay for human TA Basal Promoter (AID 2282964). The note with it: HepG2 Attagene CIS-factorial TA basal promoter reporter; actives raise or lower the signal. The method in brief:
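Cis-factorial format in HepG2: reporters report endogenous factors, not chimeric Gal4 fusions. After 24 h treatment, reporter transcripts were measured by RT-PCR-capillary electrophoresis fluorescence, analysed bidirectionally versus DMSO.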

Test [7] is described as follows: ATG_TCF_b_cat_CIS: Attagene CIS-FACTORIAL HepG2 Assay for human T-Cell-Factor with beta-catenin (TCF/b-cat) (AID 2282965). The note with it: HepG2 TCF/beta-catenin cis-reporter transcription, actives raise or lower the signal. The method in brief: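 Using capillary electrophoresis as the read-out, labelled reporter cDNA fragments from transiently transfected HepG2 were sized and quantified. Exposure lasted 24 hours; activity in either direction was referenced to DMSO.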

The nature of test [8]: ATG_TAL_CIS: Attagene CIS-FACTORIAL HepG2 Assay for human TAL Basal Promoter (AID 2282966).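 Also: background control endpoint measuring basal TAL promoter reporter mRNA not a specific factor.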 The note with it: HepG2 Attagene cis-factorial TAL promoter reporter; actives raise or lower the signal. In short, it runs like this: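 Background-control endpoint: basal TAL promoter reporter transcripts in transiently transfected HepG2, measured 24 h after dosing. Read-out by RT-PCR with fluorescent primer extension and capillary electrophoresis; gain or loss of signal fitted relative to DMSO.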

A short description of test [9]: ATG_TGFb_CIS: Attagene CIS-FACTORIAL HepG2 Assay for human Transforming Growth Factor (TGF) (AID 2282967). The note with it: HepG2 Attagene CIS TGFb reporter, mRNA transcription; actives raise or lower the signal. The method in brief: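 Multiplexed cis-reporter HepG2 system, 24 h treatment; mRNA induction read by fluorescence after RT-PCR and CE; DMSO negative control, bidirectional curve fitting.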

For test [10], the target named is Nuclear receptor subfamily 1 group I member 3 (Homo sapiens) (UniProt Q14994). Briefly: ATG_CAR_TRANS: Attagene TRANS-FACTORIAL HepG2 Assay for human Constitutive Androstane Receptor (CAR) (AID 2282969; active = hit-call score of the fitted dose curve at least 0.9, where 1 is the maximum;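 also: activators raise reporter mRNA above DMSO so AC50 marks induction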). The note with it: HepG2 Attagene TRANS-FACTORIAL CAR reporter. In short, it runs like this:
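Steps: transient transfection of HepG2 with multiple GAL4-UAS reporter units; 24 h compound incubation; RNA isolation, RT-PCR, 6-FAM primer extension, HpaI digest; capillary electrophoresis. Gain-of-signal relative to DMSO negative control.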

Test [11] deals with X-box-binding protein 1 (Homo sapiens) (UniProt P17861). Put plainly: ATG_Xbp1_CIS: Attagene CIS-FACTORIAL HepG2 Assay for human X-box Binding Protein 1 (XBP1) (AID 2282972). The note with it: HepG2 XBP1 cis-element reporter, Attagene multiplex; actives raise or lower the signal. The method in brief: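 Multiplexed cis-reporter readout in transfected HepG2 liver cells. Exposure lasted 24 hours. Activity in either direction was fitted against DMSO as negative control and baseline.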

Test [12] in a line: ATG_M_19_TRANS: Attagene TRANS-FACTORIAL HepG2 Assay for M19 Transcription Factor (Internal Marker) (AID 2282974; active = hit-call score of the fitted dose curve at least 0.9, where 1 is the maximum). The note with it: HepG2 Attagene TRANS-FACTORIAL M19 internal marker reporter. The method in brief: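 HepG2 cells transiently transfected with multiple GAL4-UAS reporter transcription units were exposed to chemicals for 24 h. Reporter mRNA was read by RT-PCR, 6-FAM primer extension, HpaI digestion and capillary electrophoresis; gain of signal fitted relative to DMSO.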

Test [13] concerns the target Estrogen-related receptor gamma (Homo sapiens) (UniProt P62508). Briefly: ATG_ERRg_TRANS: Attagene TRANS-FACTORIAL HepG2 Assay for human Estrogen-Related Receptor gamma (ERRg) (AID 2282977; active = hit-call score of the fitted dose curve at least 0.9, where 1 is the maximum;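 also: hits increase reporter signal over DMSO so potencies reflect activators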). The note with it: HepG2 Attagene TRANS reporter, ERRg transactivation. In short, it runs like this: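 Exogenous NR-Gal4 chimera activity was assessed in HepG2 cells bearing transfected GAL4-UAS reporters. After 24 h dosing, total RNA underwent RT-PCR, fluorescent primer extension and HpaI digestion before capillary electrophoresis, with gain of signal scored against DMSO.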

Test [14] can be described thus: ATG_VDRE_CIS: Attagene CIS-FACTORIAL HepG2 Assay for human Vitamin D Receptor Element (VDRE) (AID 2282968). The note with it: HepG2 VDRE cis-reporter transcription, actives raise or lower the signal. In short, it runs like this:
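Transfected HepG2 reporter cells, chemical treatment 24 h. RNA isolated, cDNA amplified with reporter-specific primers, products analysed by capillary electrophoresis. Endpoint fitted in both directions versus DMSO.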

A short description of test [15]: ATG_GAL4_TRANS: Attagene TRANS-FACTORIAL HepG2 Assay for GAL4 (Internal Marker) (AID 2282976; active = hit-call score of the fitted dose curve at least 0.9, where 1 is the maximum). The note with it: HepG2 Attagene TRANS GAL4 internal marker reporter. The method in brief:
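In transfected human HepG2 liver cells dosed 24 h, GAL4 reporter mRNA serves as a baseline marker. Detection by RT-PCR with fluorescent capillary electrophoresis, activity fitted upward relative to DMSO.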

The nature of test [16]: ATG_PPRE_CIS: Attagene CIS-FACTORIAL HepG2 Assay for human Peroxisome Proliferator-activated Response Element (PPRE) (AID 2282958). The note with it: HepG2 PPRE cis-element reporter, Attagene transcription factor profiling; actives raise or lower the signal. In short, it runs like this: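 HepG2 cells transiently transfected with multiplexed cis-element reporter units measure endogenous transcription factor activity. After 24 h compound exposure, reporter mRNA is quantified by RT-PCR, 6-FAM labeling, HpaI digestion and capillary electrophoresis; bidirectional fits are made against DMSO baseline.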

Test [17] addresses Estrogen receptor (Homo sapiens) (UniProt P03372). Briefly: ATG_ERa_TRANS: Attagene TRANS-FACTORIAL HepG2 Assay for human Estrogen Receptor alpha (ERa) (AID 2282970; active = hit-call score of the fitted dose curve at least 0.9, where 1 is the maximum). The note with it: HepG2 Attagene TRANS ERa GAL4 reporter, mRNA. In short, it runs like this:
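Reporter transcripts were measured 24 h after dosing by RT-PCR with fluorescent primer extension and capillary electrophoresis. The system is transiently transfected HepG2 expressing exogenous NR-Gal4 chimeras driving GAL4-UAS reporters; DMSO is the baseline.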

Test [18] deals with Steroid hormone receptor ERR1 (Homo sapiens) (UniProt P11474). Put plainly: ATG_ERRa_TRANS: Attagene TRANS-FACTORIAL HepG2 Assay for human Estrogen-Related Receptor alpha (ERRa) (AID 2282971; active = hit-call score of the fitted dose curve at least 0.9, where 1 is the maximum). The note with it: HepG2 Attagene TRANS reporter, ERRa transactivation. In short, it runs like this: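 Reporter transcripts from ERRa-Gal4 chimera activity measured in transiently transfected human HepG2 cells 24 hours after dosing, using RT-PCR with 6-FAM primer extension, HpaI digestion and capillary electrophoresis; DMSO is baseline.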

Results filed as inconclusive are left out. Activity calls are given as the source filed them. The calls were made as follows, unless noted: active = hit-call score of the fitted dose curve at least 0.9, where 1 is the maximum; inactive = score below 0.9.

Nuclear receptor subfamily 1 group I member 3 (Homo sapiens), sequence (Q14994 whole entry, looked up, the tested form may be a part): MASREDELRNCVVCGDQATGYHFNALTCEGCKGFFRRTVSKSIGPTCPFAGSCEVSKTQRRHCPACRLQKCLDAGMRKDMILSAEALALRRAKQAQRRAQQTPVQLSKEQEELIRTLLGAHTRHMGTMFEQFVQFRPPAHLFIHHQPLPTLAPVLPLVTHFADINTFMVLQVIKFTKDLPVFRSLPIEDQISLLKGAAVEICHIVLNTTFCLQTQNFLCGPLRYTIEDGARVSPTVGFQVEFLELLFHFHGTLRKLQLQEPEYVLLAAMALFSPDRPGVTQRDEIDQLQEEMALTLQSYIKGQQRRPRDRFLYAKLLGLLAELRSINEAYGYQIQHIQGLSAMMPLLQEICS
Signal transducer and activator of transcription 3 (Homo sapiens), sequence (P40763 whole entry, looked up): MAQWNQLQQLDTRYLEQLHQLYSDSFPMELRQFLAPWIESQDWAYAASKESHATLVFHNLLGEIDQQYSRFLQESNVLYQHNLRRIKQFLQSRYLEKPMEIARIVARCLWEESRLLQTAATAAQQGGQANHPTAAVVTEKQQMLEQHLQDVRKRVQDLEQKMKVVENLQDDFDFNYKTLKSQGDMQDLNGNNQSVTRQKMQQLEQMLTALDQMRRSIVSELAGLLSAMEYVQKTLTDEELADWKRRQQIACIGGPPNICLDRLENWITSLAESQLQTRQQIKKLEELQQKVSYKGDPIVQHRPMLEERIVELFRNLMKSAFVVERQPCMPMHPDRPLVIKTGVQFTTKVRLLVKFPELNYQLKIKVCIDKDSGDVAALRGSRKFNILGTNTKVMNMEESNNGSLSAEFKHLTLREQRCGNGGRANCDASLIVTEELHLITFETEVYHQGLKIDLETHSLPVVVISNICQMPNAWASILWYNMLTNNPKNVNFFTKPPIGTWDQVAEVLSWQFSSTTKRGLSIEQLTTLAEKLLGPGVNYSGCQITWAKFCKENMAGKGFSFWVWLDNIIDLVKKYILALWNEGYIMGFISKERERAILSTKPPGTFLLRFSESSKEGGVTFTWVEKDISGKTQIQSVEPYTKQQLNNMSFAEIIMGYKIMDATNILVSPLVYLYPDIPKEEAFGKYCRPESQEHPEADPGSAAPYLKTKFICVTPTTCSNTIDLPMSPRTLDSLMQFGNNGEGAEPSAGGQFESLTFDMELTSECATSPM
Paired box protein Pax-6 (Homo sapiens), sequence (P26367 whole entry, looked up): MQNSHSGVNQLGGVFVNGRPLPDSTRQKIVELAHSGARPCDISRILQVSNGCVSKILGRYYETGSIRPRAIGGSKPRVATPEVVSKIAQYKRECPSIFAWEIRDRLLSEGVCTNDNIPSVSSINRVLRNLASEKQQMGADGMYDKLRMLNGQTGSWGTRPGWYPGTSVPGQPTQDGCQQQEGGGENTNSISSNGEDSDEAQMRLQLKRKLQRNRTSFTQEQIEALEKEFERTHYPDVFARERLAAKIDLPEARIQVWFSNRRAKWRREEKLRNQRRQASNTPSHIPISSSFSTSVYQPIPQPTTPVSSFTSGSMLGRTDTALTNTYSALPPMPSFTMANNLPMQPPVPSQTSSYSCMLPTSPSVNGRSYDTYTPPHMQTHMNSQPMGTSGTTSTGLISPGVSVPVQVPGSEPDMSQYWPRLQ
X-box-binding protein 1 (Homo sapiens), sequence (P17861 whole entry, looked up): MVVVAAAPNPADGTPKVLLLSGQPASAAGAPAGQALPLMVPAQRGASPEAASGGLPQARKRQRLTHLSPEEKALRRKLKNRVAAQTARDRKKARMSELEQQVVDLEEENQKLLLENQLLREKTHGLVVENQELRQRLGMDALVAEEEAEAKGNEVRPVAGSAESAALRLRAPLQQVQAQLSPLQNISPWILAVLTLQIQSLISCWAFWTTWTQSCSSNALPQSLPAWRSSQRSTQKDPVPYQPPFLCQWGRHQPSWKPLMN
Steroid hormone receptor ERR1 (Homo sapiens), sequence (P11474 whole entry, looked up, the tested form may be a part): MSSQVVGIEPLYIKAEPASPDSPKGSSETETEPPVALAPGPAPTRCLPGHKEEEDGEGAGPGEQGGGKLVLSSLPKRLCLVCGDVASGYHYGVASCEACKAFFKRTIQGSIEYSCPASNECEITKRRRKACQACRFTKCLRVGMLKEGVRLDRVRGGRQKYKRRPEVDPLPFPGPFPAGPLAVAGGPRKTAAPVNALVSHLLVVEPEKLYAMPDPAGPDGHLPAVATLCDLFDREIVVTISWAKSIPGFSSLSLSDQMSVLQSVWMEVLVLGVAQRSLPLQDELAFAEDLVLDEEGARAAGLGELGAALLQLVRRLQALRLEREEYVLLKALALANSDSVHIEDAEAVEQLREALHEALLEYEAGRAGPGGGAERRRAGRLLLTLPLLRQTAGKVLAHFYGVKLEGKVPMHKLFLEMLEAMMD
Estrogen-related receptor gamma (Homo sapiens), sequence (P62508 whole entry, looked up, the tested form may be a part): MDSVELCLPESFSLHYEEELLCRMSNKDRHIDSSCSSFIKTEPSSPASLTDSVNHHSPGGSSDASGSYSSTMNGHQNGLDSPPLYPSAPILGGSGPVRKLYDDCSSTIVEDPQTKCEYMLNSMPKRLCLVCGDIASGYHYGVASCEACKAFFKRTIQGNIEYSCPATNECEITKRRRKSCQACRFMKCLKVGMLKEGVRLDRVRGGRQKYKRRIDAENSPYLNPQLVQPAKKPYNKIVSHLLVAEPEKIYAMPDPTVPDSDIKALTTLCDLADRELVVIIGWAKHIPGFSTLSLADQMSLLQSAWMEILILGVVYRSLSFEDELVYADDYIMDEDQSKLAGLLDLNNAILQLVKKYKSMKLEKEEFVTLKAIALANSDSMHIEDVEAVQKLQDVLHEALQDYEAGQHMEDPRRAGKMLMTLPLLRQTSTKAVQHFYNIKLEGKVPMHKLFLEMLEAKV
Estrogen receptor (Homo sapiens), sequence (P03372 whole entry, looked up, the tested form may be a part): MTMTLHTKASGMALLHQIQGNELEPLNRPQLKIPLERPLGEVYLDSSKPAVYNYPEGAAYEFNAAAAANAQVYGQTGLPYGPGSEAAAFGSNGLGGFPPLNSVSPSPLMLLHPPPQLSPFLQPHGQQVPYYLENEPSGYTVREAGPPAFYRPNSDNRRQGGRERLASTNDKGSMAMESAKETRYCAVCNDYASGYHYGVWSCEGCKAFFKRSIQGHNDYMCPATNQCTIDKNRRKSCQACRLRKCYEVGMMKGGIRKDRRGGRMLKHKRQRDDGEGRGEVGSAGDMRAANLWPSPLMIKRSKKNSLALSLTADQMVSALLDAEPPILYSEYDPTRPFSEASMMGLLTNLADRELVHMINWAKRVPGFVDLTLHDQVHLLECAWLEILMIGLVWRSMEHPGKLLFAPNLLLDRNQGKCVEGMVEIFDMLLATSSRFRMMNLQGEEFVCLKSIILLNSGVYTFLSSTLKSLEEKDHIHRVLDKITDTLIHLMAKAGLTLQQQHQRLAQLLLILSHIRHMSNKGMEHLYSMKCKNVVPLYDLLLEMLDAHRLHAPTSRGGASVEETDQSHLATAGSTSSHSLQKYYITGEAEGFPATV

Regarding `Cn1c(=O)c2c(ncn2C)n(C)c1=O`, the outcome in test [1], in test [2], in test [3], in test [4], in test [5] and in test [6] was inactive. For the same compound, the result in [7], in test [8], in test [9], in test [10], in [11] and in test [12] was inactive. Moreover, the outcome in test [13] was inactive.
For `CC(C)(O)c1coc(S(=O)(=O)NC(=O)Nc2c3c(cc4c2CCC4)CCC3)c1`, the compound was classed as inactive in [1], in test [2], in [3], in [4], in [5] and in test [6]. For the same compound, the compound was classed as inactive in [7], in [8], in [9], in [10], in test [11] and in test [12]. Besides, in test [15], the outcome was inactive. The concentration at half-maximal activity (AC50) in [14] was 44.5 µM (active).
Take `O=C(OC[C@H]1O[C@@H](OC(=O)c2cc(O)c(O)c(OC(=O)c3cc(O)c(O)c(O)c3)c2)[C@H](OC(=O)c2cc(O)c(O)c(OC(=O)c3cc(O)c(O)c(O)c3)c2)[C@@H](OC(=O)c2cc(O)c(O)c(OC(=O)c3cc(O)c(O)c(O)c3)c2)[C@@H]1OC(=O)c1cc(O)c(O)c(OC(=O)c2cc(O)c(O)c(O)c2)c1)c1cc(O)c(O)c(OC(=O)c2cc(O)c(O)c(O)c2)c1`: the result in [1], in test [2], in test [3], in [4], in test [5] and in test [6] was inactive. Moreover, the call in test [7], in test [8], in [9], in test [14], in [10] and in test [11] was inactive.
For `CC/C(=C\C(=N/O)C(N)=O)C(C)[N+](=O)[O-]` (configuration not stated), the outcome in test [1], in [16], in [2], in test [3], in [4] and in [5] was inactive. For the same compound, the result in test [6], in test [8], in test [9], in test [14], in [17] and in [18] was inactive. In addition, the compound was called inactive in test [11], in test [12] and in test [15]. Further, the AC50 in test [7] was 100 µM (active).
Take `CC(C)CC(C)(O)C#CC(C)(O)CC(C)C` (configuration not stated): the call in test [1], in [2], in test [3], in test [4], in test [5] and in test [6] was inactive. Further, the call in test [7], in [8], in test [9], in test [14], in test [11] and in [12] was inactive.

Usually AC50 stands for the concentration at which the activity in the assay is half-maximal.

Source of the values: PubChem BioAssay (EPA / NIEHS).
